From PubChem BioAssay come the findings set out here.

A short description of assay [1]: inhibitors of TNFa-induced NFkB p65 translocation, primary screen, imaging, HUVEC, MLSMR starter and 10KST1 sets (AID 438;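 active = inhibition above 20% together with a positive visual image hit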;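 also: compound added about 3h40 before a 20 min TNFalpha stimulation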;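 as to inhibition: signal is the nuclear over cytoplasmic p65 intensity ratio per well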). The conditions noted are these: HUVEC TNFa-induced p65 nuclear translocation; cell count: measured here: nuclei count (cytotoxicity indicator), at 2.08 µM; inhibition: at 2 µM, stronger effect = higher value, 0% TNFa-plus-vehicle, 100% no-TNFa wells.
A short description of assay [2]: reduction of polyQ htt aggregates in cells – imaging, exon1htt(103Q)mCFP cells, high-content imaging, primary screen (AID 483;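 active = visual image review flags a hit and inhibition of aggregation exceeds 20%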;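 also: compound exposure lasted 3 days before fixation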;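 as to nuclei count: percent of the per-plate median nuclei count of sample wells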). The following applies: exon1htt(103Q)mCFP cell line, aggregate imaging, at 2 µM; inhibition of aggregation: stronger effect = higher value; nuclei count: measured here: cell count, toxicity.
Assay [3] in a line: endothelial E-selectin expression blockers – imaging, HUVEC, immunofluorescence, MLSMR starter and 10KST1 sets, primary screen (AID 487;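 active = visually confirmed hit in the image check and inhibition above 20%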;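 as to inhibition: signal is fraction of cell area covered by stained E-selectin grains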;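 as to nuclei count: 100% = median nuclei count of all wells on the same plate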). The following applies: HUVEC TNFalpha-induced E-selectin immunofluorescence imaging, at 2 µM; inhibition: stronger effect = higher value; nuclei count: measured here: cell number, toxicity.
Assay [4] deals with Voltage-gated potassium channel subunit beta-2 (Rattus norvegicus) (UniProt P62483). In words: inhibitors of rat Kvbeta2 reductase activity – biochemical, NADPH fluorescence, primary screen (AID 622;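 active = fluorescence slope higher than the sample average by over 3 SD, cut at about -0.22 in these data, passing the limit was not always enough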;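 also: slope of raw intensity against log time taken from 70 to 1610 s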). The conditions noted are these: recombinant KvBeta, 4-cyanobenzaldehyde reduction, at 10 µM, stronger effect = higher value.
The target is the same in assay [5]. In words: enhancers of rat Kvbeta2 NADPH turnover – biochemical, NADPH fluorescence, primary screen (AID 623;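 active = NADPH fluorescence slope more negative than the mean of all samples by about 3 SD, 99.7% confidence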;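 also: fluorescence intensity change per second fitted from 20 to 320 s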). The conditions noted are these: Recombinant KvBeta, NADPH fluorescence decrease slope, 10 min; at 10 µM; stronger effect = lower value.
The target of assay [6] is Alpha-2C adrenergic receptor (Homo sapiens) (UniProt P18825). In words: compounds altering alpha2C-coupled GIRK flux – cell-based, HEK293 alpha2C/GIRK1/2, thallium flux, primary screen (AID 624;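 active = fluorescence slope after compound addition differing from the mean of all screened samples at 99.7% confidence, in either direction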;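 also: slope of fluorescence ratio to pre-addition baseline per second over 15 to 24 s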). The following applies: thallium flux BTC fluorescence, at 10 µM, actives lie on both sides.
Assay [7] is described as follows: blockers of RIG-like receptor reporter activation – cell-based, Sendai virus stimulus, luciferase, 10K MLSCN set, TLR/RLR signaling modifier project, primary screen (AID 602276;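 active = inhibition at or above 50% at 10 µM; inactive = inhibition below 50%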;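 also: firefly luciferase from ISG56 promoter only with Renilla not read in this screen; 0% = Sendai virus plus DMSO and 100% = medium plus DMSO without virus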). The following applies: HEK293 RL24 IRF3 luciferase reporter, at 10 µM, stronger effect = higher value.
Assay [8] is described as follows: TLR3 IRF3 reporter activation blockers – cell-based, poly I:C stimulus, luciferase, 10K MLSCN set, primary screen (AID 602277). The following applies: HEK293-TLR3 RL24 IRF3 luciferase reporter, at 10 µM, stronger effect = higher value.

The source made the active and inactive calls.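 The calls were made as follows, unless noted: active = inhibition of the reporter signal at or above 50%; inactive = inhibition below 50%.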

Voltage-gated potassium channel subunit beta-2 (Rattus norvegicus), sequence (P62483 whole entry, looked up): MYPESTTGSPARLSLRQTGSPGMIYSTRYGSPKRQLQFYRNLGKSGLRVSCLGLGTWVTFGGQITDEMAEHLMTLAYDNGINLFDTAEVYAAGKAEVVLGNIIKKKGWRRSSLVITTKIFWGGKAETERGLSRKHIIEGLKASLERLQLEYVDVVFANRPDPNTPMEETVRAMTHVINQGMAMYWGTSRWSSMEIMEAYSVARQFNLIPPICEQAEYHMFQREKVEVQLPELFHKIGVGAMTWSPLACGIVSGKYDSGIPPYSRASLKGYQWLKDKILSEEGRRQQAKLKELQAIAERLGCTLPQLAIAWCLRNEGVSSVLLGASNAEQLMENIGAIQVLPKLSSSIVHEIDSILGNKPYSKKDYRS
Alpha-2C adrenergic receptor (Homo sapiens), sequence (P18825 whole entry, looked up): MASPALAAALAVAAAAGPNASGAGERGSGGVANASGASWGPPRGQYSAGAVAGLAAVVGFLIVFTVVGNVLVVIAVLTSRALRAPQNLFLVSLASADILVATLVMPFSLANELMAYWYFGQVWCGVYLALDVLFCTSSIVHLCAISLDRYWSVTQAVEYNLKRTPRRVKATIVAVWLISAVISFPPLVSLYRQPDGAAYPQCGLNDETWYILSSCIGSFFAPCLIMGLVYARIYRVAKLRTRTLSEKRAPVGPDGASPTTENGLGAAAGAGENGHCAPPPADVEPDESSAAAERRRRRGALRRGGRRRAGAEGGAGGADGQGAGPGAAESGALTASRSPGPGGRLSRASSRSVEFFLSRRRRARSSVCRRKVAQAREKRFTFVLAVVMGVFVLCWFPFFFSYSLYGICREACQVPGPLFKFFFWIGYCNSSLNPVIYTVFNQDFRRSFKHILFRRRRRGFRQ

The term inhibition denotes the change of the read-out against control, counted positive when it falls. Turning to `CCC(=O)Nc1ccc2nc(SCC(=O)N3CCCC3)sc2c1`, the cell count in assay [1] worked out at 709. The inhibition in assay [1] is -23.3% (inactive); in assay [3], -56.1% (inactive); in assay [7], -25.3% (inactive); in assay [8], -44.2% (inactive). The inhibition of aggregation in assay [2] is -2.1% (inactive). The nuclei count worked out at 102% in assay [2] and 122% in assay [3]. Also, the fluorescence slope in assay [4] is -0.503 (inactive). For the same molecule, the NADPH fluorescence slope in assay [5] was -2.8e-05 (inactive). Moreover, the slope in assay [6] is 0.00507 (inactive).
As for `CC(C)CC1NC2(C(=O)N(C)c3ccccc32)C2C(=O)N(C(C)C)C(=O)C12` (centres undefined), the cell count in assay [1] was 798. Further, the inhibition was -5.5% (inactive) in assay [1], 13.8% (inactive) in assay [3], -1.45% (inactive) in assay [7] and -17% (inactive) in assay [8]. The inhibition of aggregation in assay [2] was -49.8% (inactive). Besides, the nuclei count was determined as 72.1% in assay [2] and 103% in assay [3]. In assay [4], the fluorescence slope was -0.482 (inactive). In addition, in assay [5], the NADPH fluorescence slope was 9.4e-06 (inactive). The slope in assay [6] is 0.00636 (inactive).
Turning to `O=C(NCc1nc2ccccc2[nH]1)c1ccc(Cl)c(S(=O)(=O)N2CCCC2)c1`, the cell count in assay [1] stood at 594. For the same molecule, the inhibition in assay [1] is -15.4% (inactive); in assay [3] it was 47% (inactive); in assay [7] it was -7.84% (inactive); in assay [8] it was -15.6% (inactive). In addition, the inhibition of aggregation in assay [2] was -35.2% (inactive). Moreover, the nuclei count in assay [2] is 101%; in assay [3], 112%. The fluorescence slope in assay [4] was -0.531 (inactive). Besides, in assay [5], the NADPH fluorescence slope is 2.5e-05 (inactive). Further, the slope in assay [6] was 0.00466 (inactive).
For `O=C(c1cnn2c1NC(c1ccco1)CC2C(F)(F)F)N1CCN(c2cccc(Cl)c2)CC1` (centres undefined), the cell count in assay [1] worked out at 313. Also, the inhibition in assay [1] was -3.8% (inactive); in assay [3], -38.6% (inactive); in assay [7], 46.3% (inactive); in assay [8] it was 19.8% (inactive). Further, the inhibition of aggregation in assay [2] is -7.8% (inactive). For the same molecule, the nuclei count amounted to 114% in assay [2] and 126% in assay [3]. The fluorescence slope in assay [4] was -0.382 (inactive). Besides, the NADPH fluorescence slope in assay [5] is -6e-05 (inactive). Besides, in assay [6], the slope is 0.00418 (inactive).
Regarding `Cc1ccc(N2CCN(S(=O)(=O)N(C)C)CC2)c(C)c1`, in assay [1], the cell count stood at 393. Also, the inhibition was -2.4% (inactive) in assay [1], -55.1% (inactive) in assay [3], 2.52% (inactive) in assay [7] and 4.97% (inactive) in assay [8]. In addition, in assay [2], the inhibition of aggregation is 23.9% (inactive). For the same molecule, the values for the nuclei count in assay [2] and in assay [3] were 75.5% and 107%, respectively. The fluorescence slope in assay [4] is -0.559 (inactive). The NADPH fluorescence slope in assay [5] was -3.5e-06 (inactive). The slope in assay [6] was 0.00671 (inactive).
Regarding `O=C(NCc1ccccc1)c1ccc(OC2CSC2)cc1`, in assay [1], the cell count stood at 655. The inhibition was -30.1% (inactive) in assay [1], -45.7% (inactive) in assay [3], -8.59% (inactive) in assay [7] and -14.1% (inactive) in assay [8]. For the same molecule, the inhibition of aggregation in assay [2] was 9.3% (inactive). Moreover, the nuclei count in assay [2] stood at 97.9%; in assay [3], 108%. Further, the fluorescence slope in assay [4] is -0.486 (inactive). Also, the NADPH fluorescence slope in assay [5] was -4.6e-05 (inactive). The slope in assay [6] is 0.00606 (inactive).
Take `CCOC(=O)c1ccc2[nH]c3c(c2c1)CN(C)CC3`: in assay [1], the cell count was found to be 686. The inhibition was -1.3% (inactive) in assay [1], -29.4% (inactive) in assay [3], 5.79% (inactive) in assay [7] and 21.3% (inactive) in assay [8]. Also, in assay [2], the inhibition of aggregation is 28.7% (inactive). Moreover, the results for the nuclei count in assay [2] and in assay [3] were 73.1% and 114%, respectively. Besides, the fluorescence slope in assay [4] was -0.543 (inactive). Moreover, the NADPH fluorescence slope in assay [5] is -5.6e-05 (inactive). In assay [6], the slope was 0.00602 (inactive).
As for `CCOc1ccccc1C1C(C(=O)Nc2ccc(OC)cc2)=C(C)Nc2nc(CCCO)nn21` (centres undefined), the cell count in assay [1] worked out at 659. Moreover, the inhibition was -0.3% (inactive) in assay [1], -35.4% (inactive) in assay [3], -0.537% (inactive) in assay [7] and 17.2% (inactive) in assay [8]. Further, in assay [2], the inhibition of aggregation was -30.8% (inactive). Also, the nuclei count was found to be 116% in assay [2] and 118% in assay [3]. Further, the fluorescence slope in assay [4] is -0.443 (inactive). Moreover, the NADPH fluorescence slope in assay [5] is -2.8e-05 (inactive). Further, the slope in assay [6] was 0.00548 (inactive).
Take `CCN(CC)S(=O)(=O)c1ccc(Br)c(OC)c1`: the cell count in assay [1] was 374. In addition, the inhibition in assay [1] is 4.5% (inactive); in assay [3], -15.1% (inactive); in assay [7], 18.3% (inactive); in assay [8] it was 34.5% (inactive). Besides, in assay [2], the inhibition of aggregation was -7.1% (inactive). Also, the results for the nuclei count in assay [2] and in assay [3] were 100% and 107%, respectively. In addition, the fluorescence slope in assay [4] was -0.371 (inactive). Further, the NADPH fluorescence slope in assay [5] is -5.2e-05 (inactive). Besides, the slope in assay [6] was 0.00493 (inactive).
On to `O=C(NCCc1c[nH]c2ccccc12)c1cnc2n(c1=O)CCS2`, for which, in assay [1], the cell count came out at 532. Besides, the inhibition in assay [1] was 6.3% (inactive); in assay [3], -35.9% (inactive); in assay [7] it was -48.8% (inactive); in assay [8] it was -79.3% (inactive). The inhibition of aggregation in assay [2] was -8.9% (inactive). Further, the nuclei count was determined as 103% in assay [2] and 90.6% in assay [3]. Further, the fluorescence slope in assay [4] is -0.547 (inactive). In addition, the NADPH fluorescence slope in assay [5] was -2.5e-05 (inactive). In addition, in assay [6], the slope is 0.00796 (inactive).
For the molecule `NC(=O)c1ccccc1NC(=O)CCCN1C(=O)CCC1=O`, the cell count in assay [1] turned out to be 567. The inhibition in assay [1] is -1.8% (inactive); in assay [3], -30.7% (inactive); in assay [7], 2.16% (inactive); in assay [8], 13.3% (inactive). Also, the inhibition of aggregation in assay [2] is -7.8% (inactive). Moreover, the nuclei count in assay [2] was found to be 104%; in assay [3] it was 92.1%. Moreover, the fluorescence slope in assay [4] is -0.601 (inactive). In assay [5], the NADPH fluorescence slope is -1.2e-05 (inactive). In addition, the slope in assay [6] is 0.00648 (inactive).
For `Cc1ccc(S(=O)(=O)Nc2cc(C(=O)O)ccc2N2CCCCC2)cc1`, the cell count in assay [1] is 518. Also, the inhibition in assay [1] is -20.1% (inactive); in assay [3] it was -107% (inactive); in assay [7], 11.2% (inactive); in assay [8], 29.2% (inactive). Further, in assay [2], the inhibition of aggregation was 15.4% (inactive). Also, the nuclei count in assay [2] worked out at 98.1%; in assay [3], 114%. For the same molecule, the fluorescence slope in assay [4] is -0.42 (inactive). In addition, in assay [5], the NADPH fluorescence slope is -2.5e-05 (inactive). Besides, the slope in assay [6] was 0.00575 (inactive).
As for `C=CCn1c(C)cc(C(=O)CSc2nc3ccccc3o2)c1C`, the cell count in assay [1] was found to be 615. The inhibition was -8.9% (inactive) in assay [1], -58.1% (inactive) in assay [3], -26.5% (inactive) in assay [7] and -136% (inactive) in assay [8]. In assay [2], the inhibition of aggregation is -16.3% (inactive). Also, the nuclei count in assay [2] was determined as 105%; in assay [3], 104%. Besides, in assay [4], the fluorescence slope is -0.595 (inactive). In addition, the NADPH fluorescence slope in assay [5] is -5.9e-05 (inactive). In assay [6], the slope was 0.00586 (inactive).
In the case of `O=C(c1ccccc1)c1ccncc1`, the cell count in assay [1] amounted to 391. For the same molecule, the inhibition in assay [1] was 7% (inactive); in assay [3] it was -5.9% (inactive); in assay [7] it was 19% (inactive); in assay [8], 27.8% (inactive). Besides, in assay [2], the inhibition of aggregation was -9.4% (inactive). Further, the nuclei count in assay [2] amounted to 103%; in assay [3], 119%. In addition, the fluorescence slope in assay [4] was -0.399 (inactive). Besides, the NADPH fluorescence slope in assay [5] is -2.9e-05 (inactive). For the same molecule, the slope in assay [6] was 0.0031 (inactive).
